PubChem BioAssay AID1159580 (chemical genetic matrix, 2015)
The campaign covered roughly 5,500 compounds. About 2,000 (36%) were called active. Another 18% or so got no clear call; they are omitted. Cut-off read from the data, not from the text of the source: active = normalized growth mostly below about 0.91 (no sharp cut-off); inconclusive = no clear call, values can overlap the other calls; inactive = mostly above about 0.92. The list shows a part of the results.

Experiment: chemical genetic growth profiling, strain panel (AID 1159580);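 note: tested at 20 µM; growth read once vehicle control cultures reached saturation at 30 °C; 1 = growth at the plate median or of vehicle wells; lower values mean less growth of the strain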
Conditions: S. cerevisiae deletion strains, growth OD
[1] = locus YHR030C, strain SLT2, active compounds read low
[2] = locus YJL095W, strain BCK1, active compounds read low

Measured: normalized growth

CC(C)CCCC(C)[C@H]1CCC2C3CC[C@@H]4C[C@H](O)CC[C@]4(C)C3CC[C@@]21C (stereo partly specified)
inactive: locus YAL013W, strain DEP1, active compounds read low 1.04 | locus YBR021W, strain FUR4, active compounds read low 0.992 | locus YBR229C, strain ROT2, active compounds read low 1 | locus YCL029C, strain bik1, active compounds read low 1.02 | locus YDL035C, strain GPR1, active compounds read low 1.02 | locus YDL074C, strain BRE1, active compounds read low 1.01 | locus YDL101C, strain DUN1, active compounds read low 1.01 | locus YDL185W, strain tfp1, active compounds read low 1.02 | locus YDL192W, strain arf1, active compounds read low 1 | locus YDR101C, strain arx1, active compounds read low 0.991 | locus YDR162C, strain NBP2, active compounds read low 1.03 | locus YDR318W, strain mcm21, active compounds read low 1.01 | locus YDR388W, active compounds read low 1 | locus YDR502C, strain sam2, active compounds read low 0.999 | locus YEL061C, strain CIN8, active compounds read low 1 | locus YER110C, active compounds read low 1.01 | locus YER155C, strain BEM2, active compounds read low 1 | locus YER167W, strain BCK2, active compounds read low 1.02 | locus YGL078C, strain dbp3, active compounds read low 1 | locus YGL086W, strain mad1, active compounds read low 1 | locus YGL248W, strain PDE1, active compounds read low 1.01 | locus YGR135W, strain pre9, active compounds read low 1.01 | locus YGR252W, strain gcn5, active compounds read low 0.985 | [1] 1.01 | locus YHR079C, strain IRE1 (second series), active compounds read low 0.997 | locus YHR094C, strain hxt1, active compounds read low 1.01 | locus YHR129C, strain ARP1, active compounds read low 1 | locus YHR200W, strain rpn10, active compounds read low 1 | locus YIL066C, strain RNR3, active compounds read low 1.03 | locus YIL073C, strain SPO22, active compounds read low 1.03 | locus YIL125W, strain kgd1, active compounds read low 0.999 | locus YIR030C, strain dcg1, active compounds read low 1 | [2] 1.01 | locus YJL134W, strain LCB3, active compounds read low 1.01 | locus YJL168C, strain set2, active compounds read low 0.994 | locus YJL187C, strain SWE1 (second series), active compounds read low 1.01 | locus YJR043C, strain POL32, active compounds read low 1.01 | locus YJR075W, strain HOC1, active compounds read low 1 | locus YKL009W, strain mrt4, active compounds read low 1.02 | locus YKL068W, active compounds read low 1 | locus YKL085W, strain MDH1 (second series), active compounds read low 1.01 | locus YKL085W, strain MDH1, active compounds read low 1.01 | locus YKL190W, strain CNB1, active compounds read low 1.01 | locus YKR001C, strain vps1, active compounds read low 0.998 | locus YLR039C, strain RIC1, active compounds read low 1.06 | locus YLR058C, strain SHM2, active compounds read low 1 | locus YLR102C, strain apc9, active compounds read low 1 | locus YLR262C, strain YPT6, active compounds read low 1.06 | locus YLR268W, strain sec22, active compounds read low 0.999 | locus YLR330W, strain CHS5, active compounds read low 1.01 | locus YLR342W, strain FKS1 (second series), active compounds read low 1.01 | locus YLR371W, strain rom2, active compounds read low 1.02 | locus YLR418C, strain cdc73, active compounds read low 0.978 | locus YML016C, strain PPZ1, active compounds read low 1.01 | locus YML032C, strain rad52, active compounds read low 1 | locus YML124C, strain tub3, active compounds read low 1 | locus YMR078C, strain ctf18, active compounds read low 1 | locus YMR223W, strain ubp8, active compounds read low 1.01 | locus YMR307W, strain GAS1, active compounds read low 1.07 | locus YNL067W, strain RPL9B, active compounds read low 1.01 | locus YNL153C, strain GIM3, active compounds read low 1.01 | locus YNL233W, strain BNI4, active compounds read low 1.01 | locus YNL250W, strain rad50, active compounds read low 1 | locus YNL271C, strain bni1, active compounds read low 1.01 | locus YNL298W, strain CLA4, active compounds read low 1 | locus YNL307C, strain MCK1, active compounds read low 1.01 | locus YNL322C, strain KRE1, active compounds read low 1.01 | locus YNR052C, strain pop2, active compounds read low 0.999 | locus YOL006C, strain TOP1, active compounds read low 1.04 | locus YOL012C, strain htz1 0.869 | locus YOL147C, strain pex11, active compounds read low 0.991 | locus YOR061W, strain CKA2, active compounds read low 1.01 | locus YOR069W, strain VPS5, active compounds read low 1.01 | locus YOR136W, strain idh2, active compounds read low 0.994 | locus YOR144C, strain elg1, active compounds read low 0.987 | locus YOR184W, strain ser1, active compounds read low 0.989 | locus YOR316C, strain cot1, active compounds read low 1 | locus YPL055C, strain LGE1, active compounds read low 1.01 | locus YPR119W, strain clb2, active compounds read low 1 | locus YPR141C, strain kar3, active compounds read low 1.02 | locus YPR163C, strain tif3, active compounds read low 1.01 | locus YPR167C, strain met16, active compounds read low 1 | strain wtn01, active compounds read low 1

CC(C)CCCC(C)C1CCC2C3CC[C@H]4C[C@H](O)CC[C@]4(C)C3CC[C@]12C (stereo partly specified)
inactive: [1] 0.98 | locus YHR079C, strain IRE1, active compounds read low 0.985 | [2] 0.992 | locus YJR066W, strain TOR1, active compounds read low 0.919 | locus YLR113W, strain HOG1, active compounds read low 0.985 | locus YNL183C, strain NPR1, active compounds read low 0.916 | locus YOR231W, strain MKK1, active compounds read low 0.991 | locus YPL256C, strain CLN2, active compounds read low 0.981
